Assay outcomes (PubChem)
Hits are enriched below; roughly 2.3% of the tested compounds scored in any of these assays.
PLC-gamma1 inh: PLC-gamma1 (human) inhibition, primary screen; AID 720700; inhibition, % at 12.2 µM; P19174; actives 0.84% (n = 370,000); purified PLC-gamma1, fluorogenic substrate, fluorescence; in the data active = inhibition above about 9.5%
MBD2 DNA inh: blocks human MBD2 binding to methylated DNA | Q9UBB5 | TR-FRET, MBD2 binding to methylated oligonucleotide | inhibition, % at 4.4 µM | actives 0.31% (n = 370,000) | AID 686964; in the data active = inhibition above about 13%
Target sequence (Q9UBB5 whole entry, looked up): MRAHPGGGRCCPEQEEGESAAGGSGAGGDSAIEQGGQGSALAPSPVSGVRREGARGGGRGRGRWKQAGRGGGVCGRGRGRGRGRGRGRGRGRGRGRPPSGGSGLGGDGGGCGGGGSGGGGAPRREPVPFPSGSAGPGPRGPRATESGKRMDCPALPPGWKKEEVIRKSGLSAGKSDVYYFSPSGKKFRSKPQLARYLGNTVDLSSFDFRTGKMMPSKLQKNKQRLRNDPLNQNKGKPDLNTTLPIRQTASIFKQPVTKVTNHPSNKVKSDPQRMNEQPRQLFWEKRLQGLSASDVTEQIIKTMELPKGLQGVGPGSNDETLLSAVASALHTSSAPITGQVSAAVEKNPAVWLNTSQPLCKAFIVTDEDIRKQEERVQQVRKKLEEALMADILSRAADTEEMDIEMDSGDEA
LEDGF integ inh: blocks HIV-1 LEDGF/p75-dependent DNA integration; inhibition, % at 3.7 µM; actives 0.64% (n = 370,000); TR-FRET IN-LEDGF/p75 DNA integration, Eu/Cy5; AID 743269;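 active = inhibition above the screen-wide mean plus 3 SD, cut at about 13% in these data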;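 also: signal is the Cy5 over europium emission ratio at 671 and 618 nm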
UHRF1 binding: UHRF1 methyl-DNA binding inhibition; Q96T88; UHRF1 binding to methylated oligo, TR-FRET; inhibition, % at 4.4 µM; actives 0.75% (n = 370,000); AID 687016; in the data active = inhibition above about 21%;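 also: UHRF1 SRA domain binding a hemimethylated CpG hairpin DNA probe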
PLC-beta3 inh: blocks human PLC-beta3 enzyme activity; Q01970; Purified PLC-beta3, fluorogenic substrate, fluorescence; inhibition, % at 12.2 µM; actives 0.18% (n = 370,000); AID 720704; in the data active = inhibition above about 11%
IN multimer up: HIV-1 integrase multimerization activation, counter-screen; shares compounds with LEDGF integ inh; TR-FRET HIV-1 integrase multimerization, biochemical; activation, % at 7.7 µM; actives 17% (n = 2,000); AID 1053131; in the data active = activation above about 8.9%
TRFRET interf: counter-screen for LEDGF/p75 integration inhibitors: TR-FRET optical interference; shares compounds with LEDGF integ inh; TR-FRET optical interference counterscreen, HIV-1 IN multimerization; inhibition, % at 7.7 µM; 2,000 tested, under 10 active; AID 1053135;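 active = inhibition above the mean over all tested compounds plus 3 SD, which no compound reached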
IN-LEDGF confirm: confirmation of HIV-1 LEDGF/p75-dependent integration inhibitors. inhibition, % at 3.7 µM. actives 36% (n = 2,000). shares compounds with LEDGF integ inh. TR-FRET LEDGF/p75-dependent HIV-1 integration, biochemical; in the data active = inhibition above about 14%
Large screens that a line does not name were inactive (follow-up assays come after a bar, where shown).

C/C(=N\NC(=O)c1ccccc1[N+](=O)[O-])c1ccc(Br)s1	LEDGF integ inh 59 | IN multimer up inactive | TRFRET interf inactive | IN-LEDGF confirm inactive
CN(CCc1ccccc1)C1CCCN(S(=O)(=O)c2cccc(F)c2)C1 (centres undefined)	none
Cc1c[nH]c2cccc(-c3cccc4ccccc34)c12	none
S=C(Nc1ccc2nsnc2c1)N1CCCC1	LEDGF integ inh 32 | IN multimer up inactive | TRFRET interf inactive | IN-LEDGF confirm inactive
CCCCC(=O)Nc1ccc2c(c1)nc(CCN1CCN(C)CC1)n2C	LEDGF integ inh 82 | IN multimer up inactive | TRFRET interf inactive | IN-LEDGF confirm inactive
COC(=O)c1sc2nc(N)c(C#N)cc2c1N	LEDGF integ inh 34 | IN multimer up inactive | TRFRET interf inactive | IN-LEDGF confirm inactive
CC(C)(C)N(Cc1cn(Cc2ccccc2)nn1)S(=O)(=O)c1ccc(N2CCCC2)cc1Br	none
CCOC(=O)c1cnc2c(ccc3ccccc32)c1N	LEDGF integ inh 60 | IN multimer up inactive | TRFRET interf inactive | IN-LEDGF confirm inactive
C=CC[C@H]1c2ccccc2[C@H]2N3N=Cc4ccccc4[C@H]3[C@H](CCc3ccccc3)C(=O)N2N1C(=O)c1ccccc1	none
COc1ccc(N(C(C)C(=O)N/N=C/c2cccnc2)S(C)(=O)=O)cc1 (centres undefined)	LEDGF integ inh 35 | IN multimer up inactive | TRFRET interf inactive | IN-LEDGF confirm inactive
COCc1cc(N2CCN(C(=O)OC(C)(C)C)C[C@H]2C)ccc1N1CC[C@@H](O)C1	LEDGF integ inh 14 | IN multimer up inactive | TRFRET interf inactive | IN-LEDGF confirm inactive
COc1ccc(-n2c(N)c(C(=O)NCC3CCCO3)c3nc4ccccc4nc32)c(OC)c1 (centres undefined)	LEDGF integ inh 19 | IN multimer up inactive | TRFRET interf inactive | IN-LEDGF confirm inactive
CCN(CCO)c1ccc(NC(=S)Nc2cccc(S(=O)(=O)N(C)C)c2)cc1	LEDGF integ inh 24 | IN multimer up inactive | TRFRET interf inactive | IN-LEDGF confirm inactive
O=C1c2cccc3c2N(CCC3)C(=O)C1(F)c1ccccc1 (centres undefined)	LEDGF integ inh 14 | IN multimer up inactive | TRFRET interf inactive | IN-LEDGF confirm inactive
CCOC(=O)C1=C(O)/C(=C\c2ccc(CNC(=O)C(=O)Nc3ccccc3)o2)N=C1C	LEDGF integ inh 25 | IN multimer up 10 | TRFRET interf inactive | IN-LEDGF confirm 26
COc1ccc(CNC(=O)COC(=O)C(CCSC)NC(=O)c2ccco2)cc1OC (centres undefined)	none
CN1CCN(C2=C(Cl)C(=O)c3ccccc3C2=O)CC1	LEDGF integ inh 34 | IN multimer up inactive | TRFRET interf inactive | IN-LEDGF confirm 73
CCOC(=O)Cc1nc(N2CCCN(C(C)=O)CC2)c2c(C)c(C(=O)OCC)sc2n1	none
O=c1[nH]c(Nc2ccc(F)cc2)cc2ccccc12	LEDGF integ inh 53 | IN multimer up inactive | TRFRET interf inactive | IN-LEDGF confirm 67
Cn1nnc(NC(=S)NC(=O)/C=C/c2ccco2)n1	LEDGF integ inh 14 | IN multimer up inactive | TRFRET interf inactive | IN-LEDGF confirm inactive
Cc1ccc(S(=O)(=O)Nc2ccc(Br)cc2/C=N/n2cnnc2)cc1	LEDGF integ inh 17 | IN multimer up inactive | TRFRET interf inactive | IN-LEDGF confirm 28
O=C1[C@@H]2Cc3c([nH]c4ccccc34)CN2C(=O)CN1CCCCCO	LEDGF integ inh 96 | IN multimer up inactive | TRFRET interf inactive | IN-LEDGF confirm inactive
CC(=O)N1CCC(C(=O)Nc2ccc(S(=O)(=O)N3CCCC(C)C3)cc2)CC1 (centres undefined)	none
CN(Cc1ccc(Cl)c(Cl)c1)C(=O)C1CC(=O)N(c2ccc3c(c2)OCCO3)C1 (centres undefined)	none
COc1cc(NS(=O)(=O)c2ccc(NC(=S)NC(=O)/C=C/c3ccco3)cc2)ncn1	LEDGF integ inh 23, UHRF1 binding 45 | IN multimer up inactive | TRFRET interf inactive | IN-LEDGF confirm 37
COC(=O)c1ccc(N2NC(=O)/C(=C/c3cc(OC)c(OC)c(OC)c3)C2=O)cc1	LEDGF integ inh 14 | IN multimer up inactive | TRFRET interf inactive | IN-LEDGF confirm inactive
COc1ccc(C2C(C(=O)Nc3ccc(F)cc3)CCC(=O)N2c2ccc(OC)cc2)cc1 (centres undefined)	none
COc1ccc(F)cc1S(=O)(=O)N1CCCN(S(=O)(=O)c2cc(F)ccc2OC)CC1	none
O=C(c1ccc(F)cc1F)N1CCC(Oc2cccnc2)CC1	none
O=C(NCc1cccs1)C1CCCN(S(=O)(=O)c2ccccc2)C1 (centres undefined)	none
CCOC(=O)C1=NS(=O)(=O)NC(C)=C1	LEDGF integ inh 16 | IN multimer up inactive | TRFRET interf inactive | IN-LEDGF confirm inactive
COc1ccc(C(CNCC(O)COc2c(C)ccc(C)c2C)N(C)C)cc1 (centres undefined)	LEDGF integ inh 14 | IN multimer up inactive | TRFRET interf inactive | IN-LEDGF confirm inactive
O=C(CNc1cccc2ccccc12)N/N=C/C=C/c1ccco1	none
CCOC(=O)c1cc2c(nc1NC(=S)Nc1ccccc1)CC(C)(C)OC2	LEDGF integ inh 18 | IN multimer up inactive | TRFRET interf inactive | IN-LEDGF confirm inactive
O=c1c(C=NCCCO)c(-c2ccccc2)[nH]n1-c1nc2ccccc2s1	LEDGF integ inh 21 | IN multimer up inactive | TRFRET interf inactive | IN-LEDGF confirm inactive
c1ccc(-c2c[nH]c3ccc(OCCN4CCOCC4)c(-c4ccccc4)c23)cc1	none
CN(Cc1ccccc1)Cc1nc2c(c(=O)n(C)c(=O)n2C)n1CCc1ccccc1	LEDGF integ inh 23 | IN multimer up inactive | TRFRET interf inactive | IN-LEDGF confirm inactive
C=CCN1C(=O)[C@@H](CC(=O)N2CCSCC2)[C@]2(C(=O)OCC)CCCCC/C=C/12	none
COc1cc(C2C3=C(COC3=O)Oc3cc4c(cc32)OCO4)cc(OC)c1O (centres undefined)	LEDGF integ inh 23 | IN multimer up inactive | TRFRET interf inactive | IN-LEDGF confirm inactive
O=C(NCCc1ccccc1)OCc1cn(Cc2cc(F)ccc2F)nn1	none
CS(=O)(=O)N(CC(=O)N1CCN(c2cccc(Cl)c2)CC1)c1cccc(F)c1	LEDGF integ inh 24 | IN multimer up inactive | TRFRET interf inactive | IN-LEDGF confirm inactive
CCOc1ccccc1C1NC(=O)NC(C)=C1C(=O)OC1CCCC1C (centres undefined)	none
COc1ccc(C(=O)OCC(=O)NC2CCCCCC2)cc1OC	none
NC(=O)C1(c2ccccc2)CCC(=O)N1c1ccccc1 (centres undefined)	LEDGF integ inh 35 | IN multimer up inactive | TRFRET interf inactive | IN-LEDGF confirm inactive
COc1ccc(NC(=O)CCCn2cnc3ccccc3c2=O)c(OC)c1	LEDGF integ inh 16 | IN multimer up inactive | TRFRET interf inactive | IN-LEDGF confirm inactive
